The source of these data is PubChem BioAssay (NCI).

About 79,000 compounds went through this panel and 15% of them were active in at least one assay; those are over-represented in the sample as a whole. Calls of active or inactive are those of the source. No stated cut-off is given here; in the data, active means growth inhibition above about 70%; inactive means the rest.

The first experiment is described as follows: NCI Yeast Anticancer Drug Screen. Data for the rad50 strain (AID 155).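 Further: 0% = growth of vehicle-only cultures of the same strain.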 The conditions noted are these: S. cerevisiae rad50 strain growth inhibition; at 50.0 µM; stronger effect = higher value. The procedure, abridged: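 Relative growth inhibition (compound vs vehicle) was measured in yeast with a defined repair-gene alteration.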
In the case of `Cc1cc2c(c(C(=O)NCC(=O)O)c1)Oc1c(cc(C)cc1C(=O)NCC(=O)O)S2`, the growth inhibition was -17% (inactive).

As for `O=C(Nc1ccc(Cl)cc1)Nc1nnc2nc(CC(=O)c3cccc([N+](=O)[O-])c3Cl)c(=O)[nH]n12`, the growth inhibition was -9.45% (inactive).

Turning to `CC(C)C(CC(=O)O)C(=O)O` (stereo not given), the growth inhibition is 3.8% (inactive).

Take `COCC(=O)c1ccc(C#N)cc1`: the growth inhibition was 4.35% (inactive).

Turning to `CCCCCCC(C)Cl` (stereo not given), the growth inhibition is 18.9% (inactive).

For the compound `COc1ccc(C2N3CCCCC3[C@@H]3c4[nH]c5ccccc5c4CCN23)c(OC)c1` (stereo not given in full), the growth inhibition was -30.2% (inactive).

Regarding `O=C1CCCCCCN1`, the growth inhibition was 8.9% (inactive).

In the case of `NC(Cc1ccccc1CP(=O)(O)O)C(=O)O` (stereo not given), the growth inhibition is -46.8% (inactive).

Turning to `CCOC(=O)c1sc(C(=O)OCC)c(O)c1O`, the growth inhibition was 97% (active).

On to `CCOc1ccc(NC(=O)C(=O)CC(=O)C2=C(C)Nc3ccccc3S2)cc1`, for which the growth inhibition is 27.6% (inactive).

As to `S=C1CC(c2ccccc2)Sc2ccccc2N1` (stereo not given), the growth inhibition was -1.45% (inactive).

`CCN(CC)CCN1Cc2ccccc2C1`: the growth inhibition was -4.8% (inactive).

For the compound `CCc1ccccc1NC(=O)C1=C(C)NC(C)=C(C(=O)Nc2ccccc2CC)C1c1ccc2c(c1)OCO2`, the growth inhibition is -9.35% (inactive).

As for `COC(=O)C1CCC=CC1OC(C)=O` (stereo not given), the growth inhibition was 1.65% (inactive).

Take `CCN(CC)c1ccc(Br)cc1`: the growth inhibition was 32.9% (inactive).

With `COC(=O)CC1(O)C=C(C)C(=O)c2ccccc21` (stereo not given), the growth inhibition was 4.9% (inactive).

For `CNC(=O)Sc1ccc([N+](C)(C)C)cc1`, the growth inhibition was 9.8% (inactive).

Take `Cc1c2oc3c(C)ccc(C(=O)NCCN4CCN(c5ccccc5)CC4)c3nc-2c(C(=O)NCCN2CCN(c3ccccc3)CC2)c(N)c1=O`: the growth inhibition was -4.7% (inactive).

On to `BrCCCCCBr`, for which the growth inhibition was 12.4% (inactive).

For `O=[N+]([O-])c1ccc2c(c1)C(O)c1ccccc1-2` (stereo not given), the growth inhibition is 35.6% (inactive).

On to `CC(O)C(C)C(N)C(=O)O` (stereo not given), for which the growth inhibition was 3.7% (inactive).

`Cc1cccc(NC(=S)N(CCC#N)C2CCCCC2)c1`: the growth inhibition was 1.6% (inactive).

Take `CNC(=O)OCc1c(COC(=O)NC)c2n(c1C)CCS2(=O)=O`: the growth inhibition was -1.25% (inactive).

Turning to `Cc1ccc2[nH]c(C)c(C(=O)c3ccncc3)c2c1`, the growth inhibition is -2.75% (inactive).

Take `Brc1ccc2c(c1)C1(c3cc(Br)ccc3-2)c2cc(Br)ccc2-c2ccc(Br)cc21`: the growth inhibition is 2.45% (inactive).

For `COc1ccc2c(CC(=O)O)cc(=O)oc2c1`, the growth inhibition is 12.2% (inactive).

As to `O=c1cc(NCc2cccc([N+](=O)[O-])c2)[nH]c(=O)[nH]1`, the growth inhibition was 0.1% (inactive).

For `CCCCCCCCCCCCOC1C(COCCN2CCCCC2)OC2OC(C)(C)OC21` (stereo not given), the growth inhibition is 92.6% (active).

With `CN(N=O)C(=O)NC(C=O)C(O)C(O)C(O)CO` (stereo not given), the growth inhibition is 5.25% (inactive).

With `Cc1ccc2c(c1)SCc1c-2[nH]c2ccccc12`, the growth inhibition was 93.2% (active).

For the compound `N#C/C(=C\c1cccc(Cl)c1)C(=O)c1ccccc1`, the growth inhibition is 1.1% (inactive).

As to `COC(=O)C1(Cc2ccc3c(c2)CCC3)Cc2ccccc2C1=O` (stereo not given), the growth inhibition was 5.1% (inactive).

`CC(C)C(=O)CC1(O)C(=O)Nc2ccc([N+](=O)[O-])cc21` (stereo not given): the growth inhibition was -9.95% (inactive).

Take `CC(=O)OC1/C=C(/C)CCC2OC2(C)CC2OC(=O)C3(CC3)C12` (stereo not given): the growth inhibition is 0.85% (inactive).

`CCCCCCCCCCCC(=O)Nc1ccc(N(C)C(C)=O)cc1`: the growth inhibition is -14.4% (inactive).

For `CN(Cc1ccc(Cl)cc1)C(=O)Nc1ccccc1Cl`, the growth inhibition is 6.7% (inactive).

`CCOc1cc(C)c2cccc(C)c2n1`: the growth inhibition was 17.1% (inactive).

In the case of `Cc1nc2ccccc2n1CCC(N)=O`, the growth inhibition was 24.6% (inactive).

Regarding `ClCC1=NC2C(Cl)C(Cl)C(Cl)C(Cl)C2N1` (stereo not given), the growth inhibition was 87.8% (active).

Consider `CC(C)CC(NS(=O)(=O)Cc1ccccc1)C(=O)NN` (stereo not given), for which the growth inhibition was -26.9% (inactive).

A short description of the next experiment: NCI Yeast Anticancer Drug Screen. Data for the mec2-1 strain (AID 157). The conditions noted are these: S. cerevisiae mec2-1 strain, at 50.0 µM, stronger effect = higher value. The procedure, abridged: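 Test agents were screened against the mec2-1 yeast strain, with defined DNA repair or cell cycle alteration. Growth was scored as inhibition against vehicle-only controls.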
For `Cc1cc2c(c(C(=O)NCC(=O)O)c1)Oc1c(cc(C)cc1C(=O)NCC(=O)O)S2`, the growth inhibition is 20.1% (inactive).

For `O=C(Nc1ccc(Cl)cc1)Nc1nnc2nc(CC(=O)c3cccc([N+](=O)[O-])c3Cl)c(=O)[nH]n12`, the growth inhibition was 11.4% (inactive).

Take `CC(C)C(CC(=O)O)C(=O)O` (stereo not given): the growth inhibition was -1.35% (inactive).

On to `COCC(=O)c1ccc(C#N)cc1`, for which the growth inhibition is -20.2% (inactive).

On to `CCCCCCC(C)Cl` (stereo not given), for which the growth inhibition is -6.05% (inactive).

As for `COc1ccc(C2N3CCCCC3[C@@H]3c4[nH]c5ccccc5c4CCN23)c(OC)c1` (stereo not given in full), the growth inhibition is -24.4% (inactive).

In the case of `O=C1CCCCCCN1`, the growth inhibition is -33.4% (inactive).

For the compound `NC(Cc1ccccc1CP(=O)(O)O)C(=O)O` (stereo not given), the growth inhibition was -41.1% (inactive).

Regarding `CCOC(=O)c1sc(C(=O)OCC)c(O)c1O`, the growth inhibition was 95.5% (active).

Take `CCOc1ccc(NC(=O)C(=O)CC(=O)C2=C(C)Nc3ccccc3S2)cc1`: the growth inhibition is 14.8% (inactive).

As to `S=C1CC(c2ccccc2)Sc2ccccc2N1` (stereo not given), the growth inhibition was 1.85% (inactive).

In the case of `CCN(CC)CCN1Cc2ccccc2C1`, the growth inhibition was 3.85% (inactive).

`CCc1ccccc1NC(=O)C1=C(C)NC(C)=C(C(=O)Nc2ccccc2CC)C1c1ccc2c(c1)OCO2`: the growth inhibition is 3.6% (inactive).

On to `COC(=O)C1CCC=CC1OC(C)=O` (stereo not given), for which the growth inhibition is -12.6% (inactive).

As to `CCN(CC)c1ccc(Br)cc1`, the growth inhibition is 4% (inactive).

On to `COC(=O)CC1(O)C=C(C)C(=O)c2ccccc21` (stereo not given), for which the growth inhibition was -5.7% (inactive).

As to `CNC(=O)Sc1ccc([N+](C)(C)C)cc1`, the growth inhibition is 0.1% (inactive).

Turning to `Cc1c2oc3c(C)ccc(C(=O)NCCN4CCN(c5ccccc5)CC4)c3nc-2c(C(=O)NCCN2CCN(c3ccccc3)CC2)c(N)c1=O`, the growth inhibition is 2.2% (inactive).

`BrCCCCCBr`: the growth inhibition is 6.3% (inactive).

In the case of `O=[N+]([O-])c1ccc2c(c1)C(O)c1ccccc1-2` (stereo not given), the growth inhibition was 24.6% (inactive).

`CC(O)C(C)C(N)C(=O)O` (stereo not given): the growth inhibition is 2% (inactive).

For the compound `Cc1cccc(NC(=S)N(CCC#N)C2CCCCC2)c1`, the growth inhibition is -2.85% (inactive).

Regarding `CNC(=O)OCc1c(COC(=O)NC)c2n(c1C)CCS2(=O)=O`, the growth inhibition is -18.3% (inactive).

On to `Cc1ccc2[nH]c(C)c(C(=O)c3ccncc3)c2c1`, for which the growth inhibition was -15.4% (inactive).

Take `Brc1ccc2c(c1)C1(c3cc(Br)ccc3-2)c2cc(Br)ccc2-c2ccc(Br)cc21`: the growth inhibition is -5.9% (inactive).

Take `COc1ccc2c(CC(=O)O)cc(=O)oc2c1`: the growth inhibition is -22.8% (inactive).

Consider `O=c1cc(NCc2cccc([N+](=O)[O-])c2)[nH]c(=O)[nH]1`, for which the growth inhibition is 8.2% (inactive).

With `CCCCCCCCCCCCOC1C(COCCN2CCCCC2)OC2OC(C)(C)OC21` (stereo not given), the growth inhibition is 93.4% (active).

For the compound `CN(N=O)C(=O)NC(C=O)C(O)C(O)C(O)CO` (stereo not given), the growth inhibition was -23.4% (inactive).

For `Cc1ccc2c(c1)SCc1c-2[nH]c2ccccc12`, the growth inhibition is 95.3% (active).

Turning to `N#C/C(=C\c1cccc(Cl)c1)C(=O)c1ccccc1`, the growth inhibition was 11.3% (inactive).

Regarding `COC(=O)C1(Cc2ccc3c(c2)CCC3)Cc2ccccc2C1=O` (stereo not given), the growth inhibition is 22.4% (inactive).

Take `CC(C)C(=O)CC1(O)C(=O)Nc2ccc([N+](=O)[O-])cc21` (stereo not given): the growth inhibition is -0.2% (inactive).

On to `CC(=O)OC1/C=C(/C)CCC2OC2(C)CC2OC(=O)C3(CC3)C12` (stereo not given), for which the growth inhibition is -20.5% (inactive).

On to `CCCCCCCCCCCC(=O)Nc1ccc(N(C)C(C)=O)cc1`, for which the growth inhibition is -3.95% (inactive).

Consider `CN(Cc1ccc(Cl)cc1)C(=O)Nc1ccccc1Cl`, for which the growth inhibition is 14.7% (inactive).

Consider `CCOc1cc(C)c2cccc(C)c2n1`, for which the growth inhibition is -0.35% (inactive).

Consider `Cc1nc2ccccc2n1CCC(N)=O`, for which the growth inhibition was -2.1% (inactive).

For the compound `ClCC1=NC2C(Cl)C(Cl)C(Cl)C(Cl)C2N1` (stereo not given), the growth inhibition was 77% (active).

For `CC(C)CC(NS(=O)(=O)Cc1ccccc1)C(=O)NN` (stereo not given), the growth inhibition is -13.6% (inactive).
